Data reported in the supplement of paper PMC9334596.
Values joined by “and” are separate entries in the source; they are usually repeats but may differ in a detail not shown here. Equal entries are not always repeated. Whole data set: some 5,300 compounds, median “PER2::LUC luminescence relative to vehicle control” near 0.96, cut for the highest 2% near 1.3. The list comes from a sample in which the highest values are over-represented; it also holds similar structures and randomly drawn compounds.

Test system: mPer2Luc MEF
Assay: PER2::LUC luminescence relative to vehicle control (fold of vehicle); higher = higher PER2::LUC reporter signal
Details: 10 µM
Summary of the method: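 In 384-well plates, ~3000 mPer2Luc reporter mouse embryonic fibroblasts per well were cultured in DMEM with 10% FBS at 37 °C and 5% CO2 for 48 h before compounds from commercial libraries were added at 10 μM. ONE-Glo luciferase readings were taken 24 h and 30 h after treatment. Each value is PER2::LUC luminescence given as fold of vehicle control.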

Row | SMILES | PER2::LUC luminescence (time after treatment 24 h) | PER2::LUC luminescence (time after treatment 30 h)
1 | N=C(NC(=O)c1nc(Cl)c(N)nc1N)Nc1ccccc1 | 1.32 | 1.39
2 | C#CCN(Cc1cc2c(=O)n(C)c(CN3CCN(C)CC3)nc2cc1Cl)c1ccc(C(=O)NCc2cccnc2)cc1 | 0.621 | 0.565
3 | NC(=O)c1ccc2nc(-c3ccc(Oc4ccc(Cl)cc4)cc3)[nH]c2c1 | 1.29 | 1.16
4 | Cc1noc(-c2ccc(-c3ccc(CC(=O)O)cc3)cc2)c1NC(=O)OC(C)c1ccccc1Cl (stereo not drawn) | 1.1 | 1.12
5 | O=C(Nc1cccc(Cl)c1)c1ccccn1 | 1.65 | 1.48
6 | CCN1CCN(Cc2ccc(NC(=O)Nc3ccc(Oc4cc(NC)ncn4)cc3)cc2C(F)(F)F)CC1 | 0.107 | 0.14
7 | COc1ccc2cc1Oc1ccc(cc1)C[C@H]1c3cc(c(OC)cc3CCN1C)Oc1c(OC)c(OC)c(OC)c3c1[C@H](C2)N(C)CC3 | 0.81 | 0.85
8 | COc1cccc(/C=N/N(C(=O)C(F)(F)F)c2ccc(C)cc2C)c1 | 0.818 | 0.768
9 | O=C(O)CCC(=O)Nc1ccc(S(=O)(=O)Nc2nccs2)cc1 | 0.666 | 0.939
10 | CCC[C@@H]1C[C@@H](C(=O)N[C@@H]([C@H]2O[C@H](SC)[C@H](OP(=O)(O)O)[C@@H](O)[C@H]2O)[C@H](C)Cl)N(C)C1 | 1.07 | 1.01
11 | O=C(/C=C/C=C/c1ccc2c(c1)OCO2)N1CCCCC1 | 1.5 | 1.42
12 | COc1ccc(-c2coc3cc(O)ccc3c2=O)cc1S(=O)(=O)O | 1 | 0.898
13 | O=C(Nc1cccc(NC(=O)c2cccc(O)c2O)c1)c1cccc(O)c1O | 0.916 | 1.34
14 | O=C1/C(=C/c2ccc(O)c(O)c2)Oc2c1ccc(O[C@@H]1O[C@H](CO)[C@@H](O)[C@H](O)[C@H]1O)c2O | 0.983 | 0.93
15 | C[C@@H](NC(=O)c1cc(C(=O)N[C@@H](Cc2ccccc2)[C@H](O)CNC2CC2)cc(N(C)S(C)(=O)=O)c1)c1ccccc1 | 1.01 | 1.09
16 | COc1ccc(-c2coc3cc(O)ccc3c2=O)c(OC)c1 | 1.02 | 1.05
17 | O[C@H]1CCN2Cc3ccccc3N=C12 | 0.987 | 0.932
18 | Ic1cccc(/C=N/Nc2nc(N3CCOCC3)nc(N(c3ccccc3)c3ccccc3)n2)c1 | 1.3 | 1.15
19 | C=CC[C@@H]1[C@H](O)CC[C@@]2(C)[C@H]1CC[C@@H]1[C@@H]2CC[C@]2(C)[C@@H]([C@H](C)CCCC(C)C)CC[C@@H]12 | 0.994 | 0.987
20 | C[C@@H]1O[C@@H](OC[C@H]2O[C@@H](OCCc3ccc(O)c(O)c3)[C@H](O)[C@@H](O[C@@H]3O[C@@H](C)[C@H](O)[C@@H](O)[C@H]3O)[C@@H]2OC(=O)/C=C/c2ccc(O)c(O)c2)[C@H](O)[C@H](O)[C@H]1O | 1.09 | 0.982
21 | COc1ccc([C@@H]2OC[C@@H]3[C@H]2CO[C@H]3c2ccc(OC)c(OC)c2)cc1OC | 1.05 | 1.07
22 | O=c1cc(-c2ccc(O)cc2)oc2cc(O[C@@H]3O[C@H](CO)[C@@H](O)[C@H](O)[C@H]3O)cc(O)c12 | 1.22 | 1.43
23 | COc1ccc(-c2coc3cc(O)cc(O)c3c2=O)cc1 | 1.83 | 1.97
24 | Cc1nc(C(=O)N2CCC[C@H]2Cc2nnc(-c3ccccc3)o2)c(-c2ccccc2F)s1 | 1.06 | 0.881

Row | SMILES | PER2::LUC luminescence (time after treatment 24 h) | PER2::LUC luminescence (time after treatment 30 h)
25 | COc1cc(OC)c2c(OC)c(-c3ccc4c(c3)OCO4)c(=O)oc2c1 | 1.02 | 1.21
26 | CCO/N=C1\c2ccccc2-c2nc(C#N)c(C#N)nc21 | 0.664 | 0.619
27 | O=C(O)c1cccc(CN2C(=O)/C(=C(\c3ccccc3)c3ccc(Cl)cc3)c3ccccc32)c1 | 1.09 | 1.03
28 | CC(C(=O)O[C@]12CCC[C@H](CC1)N2C)c1ccc(Br)cc1 (stereo partly drawn) | 0.821 | 0.934
29 | C=CC(C)(C)c1cc(/C=C\C(=O)c2ccc(O)cc2)c(OC)cc1O | 0.553 | 0.862
30 | COc1nccnc1NS(=O)(=O)c1ccc(N)cc1 | 1 | 1.97
31 | COCc1c(C(C)C)nc(C(C)C)c(/C=C/[C@@H](O)C[C@@H](O)CC(=O)O)c1-c1ccc(F)cc1 | 0.305 | 0.274
32 | COc1cc(-c2ccc(=O)[nH]n2)ccc1OC(F)F | 0.97 | 0.924
33 | COc1cc(N2CCOCC2)ccc1Nc1ncc(F)c(Nc2ccccc2NS(C)(=O)=O)n1 | 0.771 | 0.673
34 | CC(C(=O)Nc1cc(C#N)ccc1CCCC(=O)O)c1ccc(F)c2ccccc12 (stereo not drawn) | 1.06 | 1.03
35 | O=C(O)c1ccc2nc(-c3cc(Cl)cc(Cl)c3)oc2c1 | 1.42 | 1.43
36 | Nc1ccc(S(=O)(=O)NCCc2ccccc2)cc1 | 1.03 | 1
37 | COc1ccc2oc(-c3ccccc3)c(OC)c(=O)c2c1 | 1.54 | 1.73
38 | O=C(Nc1ccc(OC(F)(F)F)cc1)c1sccc1NCc1ccnc2ccccc12 | 1.76 | 1.99
39 | COc1ccc(/C=C/C(=O)c2cc(O)ccc2O)cc1 | 0.754 | 0.827
40 | CCCNC(C)(C)COC(=O)c1ccccc1 | 0.894 | 0.968
41 | COc1ccc(-c2cc(=O)c3c(OC)c(OC)c(OC)c(OC)c3o2)cc1 | 0.944 | 1.03
42 | CC(C)c1noc(C2CCN(c3ncnc(Nc4ccc(S(C)(=O)=O)cc4F)c3[N+](=O)[O-])CC2)n1 | 0.972 | 0.789
43 | CC(C)(C)c1ccc(S(=O)(=O)Nc2ccc(-n3ccnc3)cc2)cc1 | 1.15 | 1.26
44 | CCCCN(CCCC)CCCOC(=O)c1ccc(N)cc1 | 0.966 | 0.832
45 | NC(=O)c1ncn(C2OC(COP(=O)(O)O)C(O)C2O)c1N (stereo not drawn) | 1.36 | 1.3
46 | NCC(O)c1ccc(O)c(O)c1 (stereo not drawn) | 1.47 | 1.55
47 | CC(=O)NC[C@H]1CN(c2ccc(-c3ccc(CNCc4cnn[nH]4)cc3)c(F)c2)C(=O)O1 | 1.03 | 1.09
48 | CCOc1ccc(Oc2ccc(OCc3cc(F)ccc3F)cc2)c(N)c1 | 1.03 | 0.887

Row | SMILES | PER2::LUC luminescence (time after treatment 24 h) | PER2::LUC luminescence (time after treatment 30 h)
49 | CCCC[C@@H](C)/C=C(C)/C=C(\C)C(=O)NC1=C[C@@](O)(/C=C/C=C/C=C/C(=O)NC2=C(O)CCC2=O)[C@@H]2O[C@@H]2C1=O | 0.951 | 0.934
50 | C=CCn1c(=O)c2c(nc(-c3ccccc3)n2C)n(C)c1=O | 0.98 | 0.951
51 | O=C(/C=C/c1ccccc1)c1ccc(O)cc1O | 1.21 | 1.43
52 | COc1cc(-c2coc3cc(O)c(OC)c(O)c3c2=O)cc(O)c1OC | 1.37 | 1.39
53 | CCCCN(CCCC)C(=O)CN1C[C@H](c2ccc3c(c2)OCO3)[C@@H](C(=O)O)[C@@H]1c1ccc(OC)cc1 | 2.23 | 2.08
54 | Cc1ccc(O)c(N=Nc2ccccc2)n1 | 1.05 | 0.998
55 | CC1(C)[C@@H](O)CC[C@]2(C)[C@H]3C(=O)C=C4[C@H]5C[C@@](C)(C(=O)O)CC[C@]5(C)CC[C@@]4(C)[C@]3(C)CC[C@@H]12 | 0.97 | 0.899
56 | CC(C)(C)c1ccc(-c2nc3ccccc3[nH]2)cc1 | 0.03 | 0.034
57 | CC(C)=CC[C@@H](OC(=O)C=C(C)C)C1=CC(=O)c2c(O)ccc(O)c2C1=O | 1.03 | 1.03
58 | O=C(O)c1cc(-c2ccccc2)nc2ccccc12 | 0.91 | 1.12
59 | C=C1C[C@@]23CC[C@H]4[C@@](C)(CCC[C@@]4(C)C(=O)O)[C@@H]2CC[C@]1(O)C3 | 0.886 | 1.12
60 | NCC(O)c1ccc(O)c(O)c1 (racemic) | 1.04 | 1.12
61 | CCC1=C[C@H]2CN(C1)Cc1c([nH]c3ccccc13)[C@@](C(=O)OC)(c1cc3c(cc1OC)N(C)[C@H]1[C@@](O)(C(=O)OC)[C@H](OC(C)=O)[C@]4(CC)C=CCN5CC[C@]31[C@@H]54)C2 | 0.279 | 0.324
62 | COC(=O)[C@@H]1OC(=O)C2OC23[C@@]1(C)CCC1[C@@]2(C)CCC(=O)C(C)(C)C2C[C@@H](OC(C)=O)[C@]13C (stereo partly drawn) | 0.9 | 0.921
63 | C[C@@H](O)CCCCn1c(=O)c2c(ncn2C)n(C)c1=O | 0.991 | 0.943
64 | OCc1ccc(-c2ccc(-c3ccc(CO)s3)o2)s1 | 1.48 | 1.62
65 | NS(=O)(=O)c1ccc(-c2c(-c3ccccc3)noc2C(F)F)cc1 | 1.04 | 1
66 | COc1ccc2cc1Oc1ccc(cc1)C[C@@H]1c3cc(c(OC)cc3CCN1C)Oc1c(OC)c(OC)cc3c1[C@H](C2)N(C)CC3 | 0.674 | 0.713
67 | CCOc1ccccc1C(N)=O | 1.03 and 0.951 | 0.986 and 0.793
68 | C[C@@H]1O[C@@H](O[C@H]2[C@H](Oc3cc(O)c4c(=O)c(O)c(-c5ccc(O)cc5)oc4c3)O[C@H](CO)[C@@H](O)[C@@H]2O)[C@H](O)[C@H](O)[C@H]1O | 1.24 | 0.968
69 | Clc1ccc(C(Cn2ccnc2)OCc2ccc(Sc3ccccc3)cc2)c(Cl)c1 (stereo not drawn) | 0.905 | 1.06
70 | C#CCN(Cc1cc2c(=O)[nH]c(C)nc2cc1Br)c1ccc(C(=O)NCc2cccnc2)cc1 | 0.902 | 0.731
71 | O=c1c(O)c(-c2ccccc2)oc2cc(O)cc(O)c12 | 1.24 | 1.34
72 | O=C(O)c1ccc2c(c1)nc(Nc1cccc(Cl)c1)c1ccncc12 | 0.795 | 1.39

Row | SMILES | PER2::LUC luminescence (time after treatment 24 h) | PER2::LUC luminescence (time after treatment 30 h)
73 | CN1C(=O)C(Cc2c[nH]c3ccccc23)NC1=S (stereo not drawn) | 1.15 | 1.36
74 | Clc1cccc(COc2cncc(N3CCNCC3)n2)c1 | 0.246 | 0.301
75 | COc1ccc(-c2cc(=O)c3c(OC(C)=O)cc(OC(C)=O)cc3o2)cc1 | 1.25 | 1.3
76 | COc1cccc(-c2ccc(NC(=O)C3=C(C(=O)O)CCC3)c(F)c2)c1 | 1.43 | 1.75
77 | COc1cc(OC)c2c(=O)cc(-c3ccccc3)oc2c1 | 1.01 | 1.12
78 | O=c1cc(-c2ccccc2O)oc2cc(O)ccc12 | 1.27 | 1.38
79 | NCCOCCOCCNC(=O)Cc1ccc(Nc2nc(NCc3ccc(F)cc3)nc(NCC3CCCCC3)n2)cc1 | 1.09 | 1.03
80 | CC(=O)Nc1ccc(C(=O)O)cc1 | 1.03 | 0.901
81 | COc1ccc(C[C@H]2c3cc(OC)c(OC)cc3CC[N+]2(C)C)cc1OC | 0.944 | 0.889
82 | C[C@@H](O)[C@H](NC(=O)c1ccc(C#Cc2ccc(CN3CCOCC3)cc2)cc1)C(=O)NO | 1.32 | 1.62
83 | C=C1/C(=C\C=C2/CCC[C@]3(C)[C@@H]([C@H](C)CC[C@@H](O)C(C)(C)O)CC[C@@H]23)C[C@@H](O)C[C@@H]1O | 0.999 | 0.835
84 | CC12CCc3occc3C1CCC13CC(=O)C(CCC12)C3 (stereo not drawn) | 0.996 | 0.94
85 | COc1ccc(SC(=O)N[C@@H](CCC(=O)O)C(=O)O)cc1 | 0.852 | 0.909
86 | C[C@]12CC[C@@H]3c4ccc(O)cc4CC[C@H]3[C@@H]1C[C@H](O)[C@@H]2O | 1.07 | 0.987
87 | O=C(Nc1ccccc1)Nc1ccccc1 | 1.57 | 1.44
88 | Cn1nnnc1SCC1=C(C(=O)O)N2C(=O)[C@@H](NC(=O)C(OC=O)c3ccccc3)[C@H]2SC1 (stereo partly drawn) | 0.605 | 0.705
89 | CN1CCc2ccccc2Cc2[nH]c3ccccc3c2CC1 | 1.11 | 0.824
90 | COc1cc2c3cc1Oc1c(OC)c(OC)cc4c1[C@@H](Cc1ccc(OC(=O)c5ccc([N+](=O)[O-])cc5)c(c1)Oc1ccc(cc1)C[C@@H]3N(C)CC2)N(C)CC4 | 0.754 | 0.76
91 | COc1c2c(cc3occ(-c4ccc5c(c4)OCO5)c(=O)c13)OC(C)(C)C=C2 | 0.833 | 0.876
92 | CC1(C)C2CCC1(C)C(O)C2 (stereo not drawn) | 1.1 | 0.997
93 | Cc1cc2c(cc1Cl)N(C(=O)Nc1ccc(Oc3cccnc3C)nc1)CC2 | 0.924 | 1.03
94 | NC(=O)c1cccc2ncc(-c3ccc(Cl)cc3)nc12 | 1.12 | 1.16
